Laboratory results reported in the supplement of paper PMC12632987.

B1: uchl1_179_7503 (protein)
chain: AMKKVRIRATITFPKSTTMEQALAVAKEIAAALKELGVTGVSRIVVSRYNPENDPAHPDHMVITIGLVVPEEKAEAVIEAIKEIAAKAGAEVEIETEEVA
B2: uchl1_199_7507 (protein)
chain: SSLTEDIARNMAGRLLRYIRTPEVLAARAAELTARLIREQTHLSVEELTEIFLLLVDYVHAERTPEETRAATDAIVAEVERLLGDAAAAARIRAHAAALL
B3: uchl1_199_7511 (protein)
chain: MTKEEDIARNMAGRLLRYELDPEKVRERARRLATLLVERLSHLSVEEITETFLILVELVAKENNPEVLRAVTEAIVEVVRERLGDEEAARRIRERAEELA
B4: uchl1_199_7514 (protein)
chain: MSRAESIARQVGGRLLSGVGSPEVLAARAARLLREVLARLPDLPDEELLAMVRILLEAIAKNRSPETFDAVAAALIAVLQEERGIGAAAAAIAAEVRAKA
B5: uchl1_2_7536 (protein)
chain: KTKFVGARVEIEAVDPETGKRYRSRRTLIGTASAIEAMAEEVRRLVLAFKEDVKAPVTVRVTVYASDEETAAKARAAFERMAAELAAEGITVEVEVVLVK
B6: uchl1_2_7532 (protein)
chain: ESVFVGVLVTITSRNEATGETKVARRTLIALESNIEALMEEVKELVLAFKEEHGGKTEVKIEVYATREEVAKRAREVAEKMKEELEAAGIDATVEVKLVK
B7: uchl1_2_7524 (protein)
chain: KTVFVGALVTLEAEDKETGKVYRYRRNLIGTESAIEALAKEVKELVLNFKEAVGLPVKATVHIVASREEVLKKAVEEFEKMAKELAKEGIEVEITSELTK
B8: uchl1_2_7531 (protein)
chain: KKKTQFVGVLVTVRATRDGRELVARRTFIATESSIDALMAEVERYVRDFVAAAGTPARVAIRAVVSTEETGARVAAALAALAERLAPLAEEIEVTVEVRR
B9: uchl1_2_7530 (protein)
chain: KAEFVGALLTLTARDAETGETFRSRRTLIGTADAIEALMAEIEELALRFQADVGVPVTADIHVVVSNEETAERVREALARMAERLAAEGITVNVTVTVVR
B10: uchl1_2_7521 (protein)
chain: KAEFVGVLVDMTSTDPETGKTYRYRRNYIGTASAIPAMMAEVERDVLNFQENVGLPVDVALHIVASTEAALEAARAEAKKMAARLAAKGAKVTITGEVAK
B11: uchl1_2_7519 (protein)
chain: KTVIVGVLVDMRAYDPETGREYRARHTLIGTETAIEAMVEEIRERILAFRDDVGVPVEVDLHIVSSREEVARRLEALLKEMAAELAPEGVTVRISVTVTK
B12: uchl1_2_7537 (protein)
chain: KTRFVGVKVDIEARNEETGEVFRARRTLIGTADSIPAMAEEVERLVLEFQRRTGVPVRVEVHVYASDEETARLAREEFEKMAERLRKEGIEVRVEVTVVE
B13: uchl1_2_7533 (protein)
chain: KTVFVGVRVTITSRNPETGEVRRAVRTFIFTESSLEALTEEIRELALAFKADHGGATTVRIEAVATREEVAERLRELLERLAEELAAEGIEVEIEVTVVK
B14: uchl1_2_7526 (protein)
chain: KTKFVGVLVTLTSYNEETGKTYVSRRTLILSESGIEKLSEEILELVDRFKQVNGDNIKVKIHVVSTDEEALEKAKEKVEEAKEELEKRGVEVEVEYELVK
B15: uchl1_199_7509 (protein)
chain: SSKTRSIAINMAGRLLRYIMDPETARERALRLARELITRRPGLSVEEITETFELLVRLVAAERDPETVRAVTDAIVEAILELLGDEEAAARVRATAEALV
B16: uchl1_199_7518 (protein)
chain: MSREEDIARYMAGPFLFSNGSPEVVRARAYRLTVRLIRTRKDLSREELTAILVRFVEILAANRDPETVRAATEGIVEAVLEELGDEESAARIRAAAEALL
B17: uchl1_199_7506 (protein)
chain: SSKTEDIARNMAGRLLRYIRTPEVLAARARRLTRLLIERQTDLSVEEITETLLKLVELVHKERTPEETRAVTDAIVEAVLELLGDEEAARRIREHAEELL
B18: uchl1_2_7529 (protein)
chain: KTQFVGALVTMTATDPKTGKTYRARRILIGTADGIPAMMEEIEELALEFQKQTGVPVTVNVTVHVSKEEVAEEVKKKLEELKKRLAEKGITFTYEVIVHK
B19: uchl1_199_7505 (protein)
chain: SSRTEDIARNMAGRLLRYIRSPEVLAERARRLTRELIERQTHLSVEEITETLKLLVTYIHAERSPEETRAATDAIVEAVRELLGDEAAAAAIRAHTEALL
B20: uchl1_199_7510 (protein)
chain: SSRTESIARNMAGRLLRYIMDPETARERARRLARRLITRRPGLSVEELTETFQLLVEYVAAERDPAVTRAVTDALVEAVREELGDEAAAAAVRARAEELL
B21: uchl1_179_7504 (protein)
chain: ARRLVRIRATIVFPRSTTREEALAVARRIHAALKELGVTGLINLRVSRYNPENNPEHPDRMVIRLGLVVPEELADAVEAAIRALAAEAGAEIEIEREAIA
B22: uchl1_2_7520 (protein)
chain: KARFVGVLVDMTSTDPETGKTYRSRRNYIGTESAIPAMMAEVKEDVLNFQKNVGLPVKVDLHIVADTQEALDAAKAEAEKMAAELAKEGATVTISGEVAE
B23: uchl1_199_7512 (protein)
chain: MSRAESIARQVGGRLLSGIGSPEVLAAKAAALLRRVLARLPDLPDETLLEMVRILLEAIARERSPEAFAAVAAALIAVLDAERGIGAEVAAIAEEVRAAA
B24: uchl1_199_7516 (protein)
chain: MTRAESIARMLGGRLLRGIRDPEKLAARAAELTRRMLERLANLPDETILETVRLLLEAIARERSLEDARAAGEAIVEVLAEERGIGEAARAVVDEVLAAA
B25: uchl1_2_7534 (protein)
chain: KTVFVGVKVTVTVTDPATGKTTTTTRTFIGTADSVDALADAVTDYILRVKADSKADVAAAVTVYSTDKAVVDRAVAALNARVPELAAAGVTVTVTGTVVK
B26: uchl1_2_7535 (protein)
chain: KTKFVGVLVTLTATDAETGEVKTSRRTFIGTEDSVEALADEVKDYILDYKKDSGKAVKADIKIYSTDEEVVKKLEALLKEKEPELKAAGIEVNITGEVVK
B27: uchl1_2_7527 (protein)
chain: KSKFVGVKVTLTAYNEETGKTYVSTRTLILSESGIENLSKEILDLVERFKQVNGDNIEVDIKAVSTDEEALEKAKKELEKAKKELEAKGVKVNITYELVK
B28: uchl1_199_7515 (protein)
chain: MTRAESIAAQLGGRLLSGIYSPEVLAARAAALWADVLRRLSDLPDEELLEAFRILLEALAAAVDEASARAAAEAIVAVLAEERGIGERARAIADEVLAAR
B29: uchl1_199_7517 (protein)
chain: MSREDDIARYMAGPFLLSNGSPEVVRARARERTRRLIRTRKDLSPEELTEIMVRFVEILAAHRDPETVRAATEGIVEAILEELGDEEAARRVRARAEELL
B30: uchl1_199_7513 (protein)
chain: MTRAESIARQVGGRLLSGIGSPEVLAARAARLLRLVLERLPDLPDEELLEAVRLLLRAIAAERSPEAFDAVAAALTAVLQEERGIGERMAAIAAEVRAEA
B31: uchl1_199_7508 (protein)
chain: SSKTEDIARNMAGRLLRYIRSPEVLAARARRLTERLIREQTHLSVEEITETFLLLVDYVHANRSPEQTRAVTDAIVEAVERELGDEEAAKRIREHTESLL
B32: uchl1_2_7525 (protein)
chain: KTVFVGALLTLTSVDEETGEVYRYRRTLIGTASAIEALAREVEELVLNFRDDVGLPVDAEVHLVASDEETLRRAREAFEKMAERLAEEGITVTITSEVAR

Target: UCHL1, P09936
Test: median log2 fold change of GCK-ALFA target abundance (FLAG IP / Myc IP barcode read proportion) (log2 ratio); each designed protein is fused to an ALFA-tag nanobody in HEK293 cells to bring the named protein to FLAG-tagged glucokinase (GCK); Myc marks an untargeted standard; higher = target protein stabilised (more abundant)
Conditions: target protein: 3xFLAG-MCP-GCK-ALFA reporter; HEK293 landing pad (RPLP)
In short: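 Binders fused to an ALFA nanobody were recombined as a library into HEK293 landing-pad cells, which were induced with 2 μg mL^−1 doxycycline and then transfected to express a FLAG-tagged target and a Myc-tagged standard. After 48 h, circular RNA barcodes recovered by anti-FLAG and anti-Myc immunoprecipitation of lysates were reverse transcribed, amplified and sequenced. Each binder's target abundance is the median log2 ratio of FLAG to Myc barcode read proportions, from barcodes present at ≥10^−7 in both replicates, binders carrying ≥3 barcodes per replicate, a 10^−6 pseudocount and pooled replicates.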

UCHL1, P09936, sequence (P09936 whole entry, looked up, the tested form may be a part): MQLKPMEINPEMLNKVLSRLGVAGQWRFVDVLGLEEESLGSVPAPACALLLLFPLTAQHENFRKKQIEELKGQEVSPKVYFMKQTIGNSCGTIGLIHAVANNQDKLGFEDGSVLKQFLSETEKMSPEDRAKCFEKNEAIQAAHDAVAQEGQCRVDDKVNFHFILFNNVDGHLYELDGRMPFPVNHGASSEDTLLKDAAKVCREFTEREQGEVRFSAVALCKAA

First: B1
Second: B2
The “median log2 fold change” value of the first is lower: -0.0524 for the first, 0.269 for the second.

B3 and B4 are within 0.2 log units of each other in “median log2 fold change” value: -0.27 for the first, -0.0877 for the second.

First: B5
Second: B6
The “median log2 fold change” value of the first is lower: -0.837 for the first, -0.231 for the second.

B7 and B8 are within 0.2 log units of each other in “median log2 fold change” value: -0.455 for the first, -0.524 for the second.

Compared with B9, B10 is lower in “median log2 fold change” value: -0.378 for the first, -1.03 for the second.

B11 and B12 are within 0.2 log units of each other in “median log2 fold change” value: -0.204 for the first, -0.302 for the second.

Compared with B13, B14 is lower in “median log2 fold change” value: -0.457 for the first, -0.696 for the second.

B15 and B16 are within 0.2 log units of each other in “median log2 fold change” value: -0.0199 for the first, -0.219 for the second.

First: B17
Second: B18
The “median log2 fold change” value of the first is higher: 0.171 for the first, -0.784 for the second.

First: B19
Second: B20
The “median log2 fold change” value of the first is higher: 0.192 for the first, -0.193 for the second.

Compared with B21, B22 is lower in “median log2 fold change” value: 0.192 for the first, -1.27 for the second.

B23 and B24 are within 0.2 log units of each other in “median log2 fold change” value: -0.679 for the first, -0.835 for the second.

Going from B25 to B26, the “median log2 fold change” value falls from 0.287 to -0.112.

First: B27
Second: B28
The “median log2 fold change” value of the first is lower: -0.63 for the first, 0.16 for the second.

First: B29
Second: B30
The “median log2 fold change” value of the first is higher: 0.00596 for the first, -0.209 for the second.

B31 and B32 are within 0.2 log units of each other in “median log2 fold change” value: 0.0747 for the first, 0.0632 for the second.
